Assay outcomes as filed in PubChem BioAssay.
TRHR agonist: agonists of human TRH receptor | P34981 | TRHR cells, calcium flux fluo-8, FDSS agonist mode | activation, % at 2 µM | 360,000 compounds, 0.18% hits | AID 493084; further: 0% is about no effect
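Agonist-mode FDSS calcium read (Ex 480/Em 530, 1 s cycles) in 1536-well TRHR cells with fluo-8 dye, after 10-cycle baseline and 23 nL compound addition; TRH at EC20 (10 nM final) added afterwards for the enhancer phase.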
LDHA inh: blocks human lactate dehydrogenase A; purified LDHA, NADH/diaphorase-resazurin fluorescence; active compounds read low; activity change, % (values are at about 110 or 230 µM); 480,000 compounds, 0.15% hits; AID 1347041; in the data active means activity change below about -30%;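 further: plate controls were DMSO wells for no effect and wells without enzyme for full effect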
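LDH5 2 nM; NADH 0.06 mM, pyruvate 0.2 mM; 200 mM Tris pH 7.4, EDTA, Tween-20; 5 min RT. Detection: diaphorase 0.133 mg/mL + resazurin 37 µM, fluorescence ex540/em590 at 0 and 20 min; normalized to enzyme-free and DMSO wells.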
D1 potentiator: human D1 dopamine receptor positive modulation. P21728. HEK293 TREx D1 cells, calcium flux, dopamine EC20 potentiation. potentiation, % at 10 µM. 360,000 compounds, 0.036% hits. AID 504651; in the data active means potentiation above about 30%; further: 0% is about no effect
Target sequence (P21728 whole entry, looked up): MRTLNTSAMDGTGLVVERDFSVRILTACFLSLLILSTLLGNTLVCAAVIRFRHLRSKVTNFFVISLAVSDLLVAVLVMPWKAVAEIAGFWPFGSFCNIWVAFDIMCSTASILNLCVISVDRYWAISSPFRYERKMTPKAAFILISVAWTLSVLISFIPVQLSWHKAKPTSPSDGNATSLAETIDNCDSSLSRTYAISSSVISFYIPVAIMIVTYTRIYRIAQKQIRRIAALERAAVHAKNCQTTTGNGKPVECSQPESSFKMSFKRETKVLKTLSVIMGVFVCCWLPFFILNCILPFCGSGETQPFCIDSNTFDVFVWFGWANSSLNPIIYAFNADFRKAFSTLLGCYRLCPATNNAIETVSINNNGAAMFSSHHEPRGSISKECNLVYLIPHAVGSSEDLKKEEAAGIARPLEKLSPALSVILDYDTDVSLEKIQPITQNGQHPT
TRHR PAM: allosteric enhancers of human TRH receptor; P34981; TRHR cells, fluo-8 calcium fluorescence, EC20 TRH enhancement; enhancement, % at 2 µM; 360,000 compounds, 0.66% hits; AID 493056; in the data active means enhancement above about 30%; further: 0% is about no effect
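Enhancer read-out: after compound pinning and an initial kinetic agonist-mode read, an EC20 of TRH (10 nM final) was injected and fluo-8 calcium signal (Ex 480/Em 530) followed at 1 s/cycle for 100 cycles in TRHR-expressing cells.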
D1 antag: antagonists of human D1 dopamine receptor. activity change, negative = inhibition, % at 10 µM. 360,000 compounds, 3.2% hits. P21728. HEK293 TREx D1 cells, calcium flux, dopamine EC80; active compounds read low; in the data active means activity change below about -30%; further: on the % scale 0 is the no-effect control and ±100 the full control effect
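Tetracycline-induced HEK293 T-REx cells with force-coupled D1 receptor were loaded with a no-wash calcium dye. Compound was added after a 10 s baseline and read kinetically for 180 s; EC80 dopamine was then added and calcium flux followed another 180 s.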
D1 ag: agonists of human D1 dopamine receptor; P21728; HEK293 T-REx D1 cells, calcium flux, agonist mode; activation, % at 2 µM; 360,000 compounds, 1% hits; further: 0% is about no effect
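Tetracycline-induced HEK293 TREx D1 cells, force-coupled to calcium signalling, were dye-loaded with a no-wash calcium kit. Compound was pin-added after a 10 s baseline. Fluorescence was read kinetically at 1 cycle/s for 180 s, with calcium rises flagged as agonism.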
The depositor's hits bear a star; / = no result given; ! = not active in a repeat. The list is not random: actives were taken first. Their share in the collection is about 3.6%. Unless noted, no stated cut-off is given here; in the data, active means activation above about 30%; inactive means the rest.

SMILES	TRHR agonist	LDHA inh	D1 potentiator	TRHR PAM	D1 antag	D1 ag
CCOc1cc(CNCCN2CCOCC2)ccc1OCc1ccccc1Cl	-4	-11	-5	7	-22	37*
OCCCCNCc1ccc(OCc2ccc(Cl)cc2Cl)cc1	3	1	-9	17	-27	61*
CCOC(=O)C1=NN(C(=O)c2ccc(OC)cc2)C(O)(c2ccc(Cl)cc2)C1 (stereo unspecified)	14	-4	-4	-2	-27	128*
CCC(=O)N/C=C/n1cnc2cc(C(F)(F)F)ccc21	1	1	-5	-9	-23	6
Cc1ccc2cc(CN(Cc3nnnn3Cc3ccco3)CC3CCCO3)c(=O)[nH]c2c1C (stereo unspecified)	0	-2	0	-2	-35*	-2
CC1CCCCN1C(=O)CSc1nc(-c2ccccc2)cn1N (stereo unspecified)	-1	2	3	-3	13	3
CC(=O)Nc1ccc(S(=O)(=O)Nc2cc(C)cn(Cc3ccccc3)c2=O)cc1	1	27	-8	-2	-27	6
CC1=Nc2ccccc2/C1=C\c1nc(-c2ccccc2)oc1O	9	5	-3	29	-8	27
CC(C)=CC(=O)NCCSC1CCCC1	/	-1	/	/	/	/
Cc1cccc(OCCn2c(Cl)nc3c2c(=O)n(C)c(=O)n3C)c1	/	9	/	/	/	/
N#CC(C#N)=C1C=CC=CN1/C(=C\c1ccco1)C(=O)c1ccccc1	0	1	-7	-7	-75*	0
Cc1ccc(NC(=O)Cc2nn(C)c(=O)c3ccccc23)cc1	/	1	/	/	/	/
Cc1ccc(C(=O)N/C(=C\c2cccs2)C(=O)NCCc2c[nH]c3ccccc23)cc1C	1	-10	3	3	-39*	2
COc1ccccc1N1CCN(S(=O)(=O)c2ccc3c(c2)n(C)c(=O)n3C)CC1	-2	-4	-4	-4	-47*	2
CC(=O)Oc1ccc(C(=O)Nc2ccc(S(=O)(=O)N3CCOCC3)cc2)cc1	1	3	1	41*	-90*	6
CCn1c(SCC(=O)Nc2sc(C)c(C)c2C#N)nnc1C(C)C	-1	-2	-3	31*	11	1
CC(=O)c1ccc(NC(=O)COC(=O)/C=C/c2cccs2)cc1	/	-11	/	/	/	/
Cc1ccc2nc(/C(C#N)=C/c3ccc(-c4cccc(Cl)c4)o3)[nH]c2c1	59*	-1	1	4	1	277*
COc1ccc(C(NC(C)=O)c2ccc3cccnc3c2O)cc1OC (stereo unspecified)	/	10	/	/	/	/
C=C[C@@](C)(O)CC[C@@H]1[C@@]2(C)CCCC(C)(C)[C@@H]2CC[C@@]1(C)O	-1	5	9	-6	-1	49*
COc1ccc(Cl)cc1NC(=S)N1CCN(c2ccccn2)CC1	0	-2	-1	32*	3	0
CSC1=C(C#N)C(c2ccccc2)C(C(C)=O)=C(C)N1 (stereo unspecified)	0	-2	4	10	4	0
COc1ccc(Br)c(C(=O)OCC(=O)c2cc(C)ccc2C)c1	/	2	/	/	/	/
C/C(N)=C(/C#N)C(=O)CSc1nnnn1-c1ccccc1	0	-4	0	1	0	2
COc1ccc(CN2CCN(C(=O)c3ccc(CNS(=O)(=O)c4ccc(C)cc4)cc3)CC2)c(OC)c1OC	0	0	-8	-4	-30*	7
SMILES	TRHR agonist	LDHA inh	D1 potentiator	TRHR PAM	D1 antag	D1 ag
CC(=O)c1cccc(NC(=O)CSCc2ccc(Br)cc2)c1	0	-5	-7	-2	-33*	10
CC(C)C[C@H](N)c1nnc(SCc2ccc(Cl)cc2Cl)o1	-2	0	0	30	-11	27
Cc1ccc(Cl)c(OCCN2CCc3ccccc3C2)c1	0	-3	-22	-4	-40*	0
CCc1ccc(NS(=O)(=O)c2ccc(OC)c3ncccc23)cc1	0	-3	0	2	-31*	12
CCN(c1ccccc1)S(=O)(=O)c1nnc(NC(=O)c2cccs2)s1	0	-11	-3	6	-41*	23
CCOc1ccccc1NC(=O)c1ncoc1-c1cccc(C)c1	/	-15	/	/	/	/
O=C(COC(=O)c1cc2ccccc2cc1O)Nc1ccc(F)cc1	/	9	/	/	/	/
Cc1cc(C)c(NC(=O)CSc2ccc(-c3ccccn3)nn2)c(C)c1	0	-1	-5	-2	-48*!	2
CC(C)(Oc1ccc(-c2ccco2)cc1)C(=O)O	0	/	5	-4	-46*	4
O=C(Cc1cccs1)Nc1cccc(-c2nc3ccccc3o2)c1	4	-11	0	-1	-47*	2
COc1ccc(OCC(O)Cn2c(=N)n(Cc3ccccc3)c3ccccc32)cc1 (stereo unspecified)	1	-1	-20	-1	-46*	48*
O=C(CSc1nnc(Cn2c(=O)sc3ccccc32)n1-c1ccccc1)N1CCOCC1	-1	1	-3	5	-6	7
COc1cccc(CC(=O)OCC(=O)NNC(=O)c2ccc(Br)cc2)c1	0	0	/	-1	-33*	7
CNCCC=C1c2ccccc2C=Cc2ccccc21	/	-4	/	/	/	/
CCN(CC)c1ccc(NC(=O)c2ccc(S(=O)(=O)Nc3ccccc3C)cc2)cc1	/	-2	/	/	/	/
O=C(CCCN1C(=O)NC2(CCCC2)C1=O)Nc1cccc2cccnc12	/	-2	/	/	/	/
CCc1cn(C2CC(O)C(CO)O2)c(=O)[nH]c1=O (stereo unspecified)	-1	-2	-4	1	-35*	2
COc1cc(-c2nnc(COc3nncc4ccccc34)o2)cc(OC)c1OC	/	-2	/	/	/	/
Cc1cc(Cl)ccc1OC(C)C(=O)NN=C1CCCCCC1 (stereo unspecified)	0	0	/	-5	-31*	1
COc1cc2c(C(=O)NCc3ccc4c(c3)OCO4)cn(C)c(=O)c2cc1OC	1	4	-4	7	-31*	0
COc1ccc(NC(=S)N2CCN(Cc3ccccc3)CC2)cc1	0	-7	-6	33*	2	9
COc1ccc(OC)c(S(=O)(=O)N2CCN(Cc3ccc(C(F)(F)F)cc3)CC2)c1	/	12	/	/	/	/
Cc1c(Cc2ccccc2)c(=O)oc2cc(OCc3ccc(C(C)(C)C)cc3)ccc12	/	6	/	/	/	/
N#Cc1c2ccc(OCC(=O)NCc3ccco3)cc2n2ccccc12	13	23	-1	-5	-8	8
